The supplement of paper PMC6522484
± gives the standard deviation of the averaged measurements.

Tests used:
DLD1 [1] = experiment: cell viability (CellTiter-Glo) relative to plate median (fraction of plate median); higher = more viable cells; details: 10 µM, treatment time 24 h
Procedure, shortened: (§1)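 Reporter and viability luminescence were measured in colorectal cancer cells stably carrying lentiviral TCF/Wnt firefly luciferase reporters. The cells were exposed to kinase inhibitor library compounds at a final 10 µM for 24 h, starting 24 h after seeding in 384-well plates. Each well was normalised to the plate median (webcellHTS2, additive, no log transformation), and two independent replicates were averaged.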

HCT116 [2] = experiment: as above; details: 10 µM; treatment time 24 h; reporter: TCF4/Wnt
Procedure, shortened: as §1

SW480 [3] = experiment: as above; details: 10 µM; treatment time 24 h; reporter: 7TFP
Procedure, shortened: as §1

DLD1 [4] = experiment: TCF/Wnt firefly luciferase reporter signal relative to plate median (fraction of plate median); higher = higher Wnt reporter signal; details: 10 µM, treatment time 24 h
Procedure, shortened: as §1

HCT116 [5] = experiment: as above; details: 10 µM; treatment time 24 h; reporter: TCF4/Wnt
Procedure, shortened: as §1

SW480 [6] = experiment: as above; details: 10 µM; treatment time 24 h; reporter: 7TFP
Procedure, shortened: as §1

SMILES	cell viability (DLD1 [1]; reporter: 7TFP)	cell viability (DLD1 [1]; reporter: TCF4/Wnt)	cell viability (HCT116 [2])	cell viability (SW480 [3])	TCF/Wnt firefly luciferase reporter signal (DLD1 [4]; reporter: 7TFP)	TCF/Wnt firefly luciferase reporter signal (DLD1 [4]; reporter: TCF4/Wnt)	TCF/Wnt firefly luciferase reporter signal (HCT116 [5])	TCF/Wnt firefly luciferase reporter signal (SW480 [6])
CCC(=O)N1CCN(c2ccc(-n3c(=O)ccc4cnc5ccc(-c6cnc7ccccc7c6)cc5c43)cc2C(F)(F)F)CC1 [Torin 1]	0.914 ± 0.16	0.97 ± 0.013	0.827 ± 0.045	1.17 ± 0.11	0.252 ± 0.044	0.311 ± 0.049	0.44 ± 0.096	0.66 ± 0.14
C[C@@H]1CN(CC(=O)Nc2ccc3c(c2)Cc2cccc(-c4cc(=O)cc(N5CCOCC5)o4)c2S3)C[C@H](C)O1	0.7975 ± 0.00071	0.878 ± 0.043	0.957 ± 0.012	0.952 ± 0.058	1.3 ± 0.092	1.32 ± 0.11	1.33 ± 0.66	1.23 ± 0.071
O=C(NOCC(O)CO)c1cc(Br)c(F)c(F)c1Nc1ccc(I)cc1F (stereo not given)	1.17 ± 0.12	0.96 ± 0.13	0.891 ± 0.047	1.19 ± 0.028	1.72 ± 0.38	1.47 ± 0.16	1.95 ± 0.47	2.33 ± 0.064
Cc1ccc(NC(=O)c2cccc(N(C)C)c2)cc1NC(=O)c1ccc(O)cc1	1.11 ± 0.16	1.095 ± 0.0071	1.23 ± 0.11	0.907 ± 0.033	1.07 ± 0.092	1.12 ± 0.014	1.04 ± 0.035	0.955 ± 0.092
CCn1cc(-c2ccnc3[nH]c(-c4cccc(CN(C)C)c4)cc23)c(-c2ccc(NC(=O)N(C)C)cc2)n1	0.994 ± 0.11	0.9965 ± 0.0021	0.913 ± 0.05	1.07 ± 0.099	1.01 ± 0.11	1.05 ± 0.081	1.71 ± 0.028	1.02 ± 0.16
C=CC(=O)Nc1cccc(Oc2nc(Nc3ccc(N4CCN(C)CC4)cc3OC)ncc2Cl)c1	1.24 ± 0.014	1.08 ± 0.042	1.14 ± 0.05	0.922 ± 0.064	1.16 ± 0.078	1.05 ± 0.05	0.722 ± 0.55	0.71 ± 0.31
CCS(=O)(=O)Nc1ccc2c(c1)/C(=C(/Nc1ccc(CN3CCCCC3)cc1)c1ccccc1)C(=O)N2 [Hesperadin]	1.08 ± 0.13	1.14 ± 0.085	0.556 ± 0.2	0.873 ± 0.15	0.765 ± 0.36	0.902 ± 0.11	0.492 ± 0.031	0.557 ± 0.16
C#Cc1cccc(Nc2ncnc3cc(OCCOC)c(OCCO)cc23)c1	0.923 ± 0.073	0.988 ± 0.045	1.22 ± 0.064	0.961 ± 0.013	0.821 ± 0.11	0.819 ± 0.14	0.804 ± 0.012	1.05 ± 0.098
O=C(NC[C@H](O)CO)c1ccncc1Nc1ccc(I)cc1F	1.15 ± 0.078	1.14 ± 0.071	0.817 ± 0.036	1.14 ± 0.028	1.71 ± 0.46	1.73 ± 0.54	1.18 ± 0.32	2.17 ± 0.11
CC[C@H](Nc1ncnc2[nH]cnc12)c1nc2cccc(F)c2c(=O)n1-c1ccccc1	1.05 ± 0.14	0.999 ± 0.086	1.11 ± 0.042	0.996 ± 0.02	0.977 ± 0.089	0.788 ± 0.024	0.777 ± 0.3	0.751 ± 0.26
